# Assay results as given in publication PMC7862700, “An all-to-all approach to the identification of sequence-specific readers for epigenetic DNA modifications on cytosine”.
# How the values were obtained:
# Assay in all cases: DAPPL (digital affinity profiling via proximity ligation, sequencing); 10 mM Tris-HCl pH 7.5, 50 mM NaCl, 1 mM DTT, 4% glycerol, room temperature, 30 min; GST-TFs on glutathione beads, 16-mer random dsDNA library, 0.1% formaldehyde crosslink after washing; high values mean tight binding
# [1] = biological target: T1, FLI1 (Homo sapiens, UniProt Q01543 1-452); settings: protein: recombinant; tags: N-terminal GST; dsDNA, one strand shown
# T1 sequence: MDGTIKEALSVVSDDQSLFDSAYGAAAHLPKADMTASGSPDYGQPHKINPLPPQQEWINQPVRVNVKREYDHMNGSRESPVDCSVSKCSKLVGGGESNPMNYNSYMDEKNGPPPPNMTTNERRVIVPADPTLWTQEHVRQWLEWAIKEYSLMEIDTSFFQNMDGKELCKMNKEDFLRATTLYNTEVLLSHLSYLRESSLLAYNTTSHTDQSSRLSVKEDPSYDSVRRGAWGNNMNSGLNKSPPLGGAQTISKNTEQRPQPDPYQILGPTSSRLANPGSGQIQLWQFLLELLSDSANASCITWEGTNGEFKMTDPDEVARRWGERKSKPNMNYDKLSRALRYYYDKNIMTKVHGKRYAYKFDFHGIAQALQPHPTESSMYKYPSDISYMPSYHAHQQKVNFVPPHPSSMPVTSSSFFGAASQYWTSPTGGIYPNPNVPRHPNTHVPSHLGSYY
# Method in brief: (§1)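 Sequencing on an Illumina NextSeq500 followed washing, crosslinking with 0.1% formaldehyde, proximity ligation (BsaI/T4 ligase, 1 h, 37 °C) and PCR amplification of pools that had been incubated for 30 min at room temperature with 200 nmole of a random double-stranded 16-mer DNA library in Tris/NaCl/DTT/glycerol buffer. Each pool held DNA-barcoded human transcription factors, expressed in yeast as GST fusions and captured on glutathione beads, plus a tag-only sample. Binding signal is a hexamer's read frequency for a factor divided by its frequency in the tag-only sample.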
# [2] = biological target: T2, ELK1 (Homo sapiens, UniProt P19419 1-428); settings: protein: recombinant; tags: N-terminal GST; dsDNA, one strand shown
# T2 sequence: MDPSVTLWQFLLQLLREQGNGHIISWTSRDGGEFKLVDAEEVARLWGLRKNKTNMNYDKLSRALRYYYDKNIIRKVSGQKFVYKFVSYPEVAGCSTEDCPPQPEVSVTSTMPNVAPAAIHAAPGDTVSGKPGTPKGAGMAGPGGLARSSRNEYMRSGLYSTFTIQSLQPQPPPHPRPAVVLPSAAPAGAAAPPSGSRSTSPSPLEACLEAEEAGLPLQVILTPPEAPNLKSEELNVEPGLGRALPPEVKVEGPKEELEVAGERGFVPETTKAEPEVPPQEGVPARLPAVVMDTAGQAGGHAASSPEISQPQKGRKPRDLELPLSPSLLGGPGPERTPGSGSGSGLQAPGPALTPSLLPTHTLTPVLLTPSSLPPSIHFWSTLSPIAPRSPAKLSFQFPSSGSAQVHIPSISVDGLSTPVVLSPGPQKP
# Method in brief: as §1
# [3] = biological target: T3, GABPA (Homo sapiens, UniProt Q06546 1-454); settings: protein: recombinant; tags: N-terminal GST; dsDNA, one strand shown
# T3 sequence: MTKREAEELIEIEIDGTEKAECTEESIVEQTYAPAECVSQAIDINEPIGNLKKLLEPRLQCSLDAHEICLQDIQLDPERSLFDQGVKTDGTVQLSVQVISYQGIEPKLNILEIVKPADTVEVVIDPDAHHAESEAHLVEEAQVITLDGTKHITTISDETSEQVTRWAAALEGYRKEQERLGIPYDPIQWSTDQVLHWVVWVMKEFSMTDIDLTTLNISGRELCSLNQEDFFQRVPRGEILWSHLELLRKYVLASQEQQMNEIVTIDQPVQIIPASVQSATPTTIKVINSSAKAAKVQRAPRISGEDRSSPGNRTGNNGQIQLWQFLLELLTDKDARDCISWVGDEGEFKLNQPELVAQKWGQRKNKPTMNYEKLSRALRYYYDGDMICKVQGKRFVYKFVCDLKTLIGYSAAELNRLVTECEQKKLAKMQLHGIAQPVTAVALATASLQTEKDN
# Method in brief: as §1
# [4] = biological target: T4, ERG (Homo sapiens, UniProt P11308 1-479); settings: protein: recombinant; tags: N-terminal GST; dsDNA, one strand shown
# T4 sequence: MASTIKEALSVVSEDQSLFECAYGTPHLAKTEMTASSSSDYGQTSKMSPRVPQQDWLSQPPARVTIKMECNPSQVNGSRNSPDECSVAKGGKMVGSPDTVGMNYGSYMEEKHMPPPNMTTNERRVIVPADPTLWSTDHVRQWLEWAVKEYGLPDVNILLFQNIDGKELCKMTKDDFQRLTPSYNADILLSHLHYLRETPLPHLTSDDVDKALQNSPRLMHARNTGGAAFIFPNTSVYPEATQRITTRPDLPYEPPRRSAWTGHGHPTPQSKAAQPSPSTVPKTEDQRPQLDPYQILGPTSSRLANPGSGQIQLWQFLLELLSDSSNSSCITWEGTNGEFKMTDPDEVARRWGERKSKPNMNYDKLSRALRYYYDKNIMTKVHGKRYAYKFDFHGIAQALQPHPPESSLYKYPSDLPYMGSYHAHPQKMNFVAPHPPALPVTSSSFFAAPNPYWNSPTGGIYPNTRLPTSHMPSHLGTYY
# Method in brief: as §1
# [5] = biological target: ELF1 (Homo sapiens, UniProt P32519 1-619); settings: protein: recombinant; tags: N-terminal GST; dsDNA, one strand shown
# Method in brief: as §1
# [6] = biological target: T5, EHF (Homo sapiens, UniProt Q9NZC4 1-300); settings: protein: recombinant; tags: N-terminal GST; dsDNA, one strand shown
# T5 sequence: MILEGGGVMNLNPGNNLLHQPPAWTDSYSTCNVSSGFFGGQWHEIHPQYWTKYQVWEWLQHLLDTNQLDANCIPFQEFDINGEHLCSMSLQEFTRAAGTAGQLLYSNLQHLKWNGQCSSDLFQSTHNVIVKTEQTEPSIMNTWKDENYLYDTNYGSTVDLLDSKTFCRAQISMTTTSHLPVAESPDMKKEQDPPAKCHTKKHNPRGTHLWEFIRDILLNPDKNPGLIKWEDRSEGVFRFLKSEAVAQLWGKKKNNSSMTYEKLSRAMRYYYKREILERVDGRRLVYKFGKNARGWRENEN
# Method in brief: as §1
# [7] = biological target: SPI1 (Homo sapiens, UniProt P17947 1-270); settings: protein: recombinant; tags: N-terminal GST; dsDNA, one strand shown
# Method in brief: as §1
# [8] = biological target: SPIB (Homo sapiens, UniProt Q01892 1-262); settings: protein: recombinant; tags: N-terminal GST; dsDNA, one strand shown
# Method in brief: as §1
# [9] = biological target: T6, ELK3 (Homo sapiens, UniProt P41970 1-407); settings: protein: recombinant; tags: N-terminal GST; dsDNA, one strand shown
# T6 sequence: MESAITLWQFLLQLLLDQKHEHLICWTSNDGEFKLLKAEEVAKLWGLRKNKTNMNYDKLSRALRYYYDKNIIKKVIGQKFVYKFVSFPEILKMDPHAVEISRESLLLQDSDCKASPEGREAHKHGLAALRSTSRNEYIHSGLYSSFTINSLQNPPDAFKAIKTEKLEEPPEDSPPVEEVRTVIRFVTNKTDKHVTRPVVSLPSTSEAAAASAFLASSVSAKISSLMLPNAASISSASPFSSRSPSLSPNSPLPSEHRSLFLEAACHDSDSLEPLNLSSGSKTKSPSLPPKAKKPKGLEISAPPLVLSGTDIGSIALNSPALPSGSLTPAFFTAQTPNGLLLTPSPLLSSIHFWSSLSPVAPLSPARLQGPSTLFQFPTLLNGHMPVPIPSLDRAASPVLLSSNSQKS
# Method in brief: as §1
# [10] = biological target: T7, FEV (Homo sapiens, UniProt Q99581 1-238); settings: protein: recombinant; tags: N-terminal GST; dsDNA, one strand shown
# T7 sequence: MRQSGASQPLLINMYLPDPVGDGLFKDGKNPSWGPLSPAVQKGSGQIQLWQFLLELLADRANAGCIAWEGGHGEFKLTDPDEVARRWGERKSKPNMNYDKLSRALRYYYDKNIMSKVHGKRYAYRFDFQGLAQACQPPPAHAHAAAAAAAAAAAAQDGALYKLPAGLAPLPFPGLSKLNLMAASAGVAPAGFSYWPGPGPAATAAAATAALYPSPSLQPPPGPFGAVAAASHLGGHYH
# Method in brief: as §1
# [11] = biological target: ETV5 (Homo sapiens, UniProt P41161 1-510); settings: protein: recombinant; tags: N-terminal GST; dsDNA, one strand shown
# Method in brief: as §1
# [12] = biological target: HSF1 (Homo sapiens, UniProt Q00613 1-529); settings: protein: recombinant; tags: N-terminal GST; chain copies: 3; dsDNA, one strand shown
# Method in brief: as §1
# [13] = biological target: T8, SPIC (Homo sapiens, UniProt Q8N5J4 1-248); settings: protein: recombinant; tags: N-terminal GST; dsDNA, one strand shown
# T8 sequence: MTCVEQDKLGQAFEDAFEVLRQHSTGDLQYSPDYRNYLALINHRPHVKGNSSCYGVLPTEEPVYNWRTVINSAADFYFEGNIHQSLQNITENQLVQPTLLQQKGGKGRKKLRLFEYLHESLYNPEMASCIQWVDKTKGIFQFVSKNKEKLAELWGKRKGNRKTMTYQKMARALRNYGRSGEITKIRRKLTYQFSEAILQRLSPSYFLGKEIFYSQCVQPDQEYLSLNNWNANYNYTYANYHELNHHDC
# Method in brief: as §1
# [14] = biological target: ELF4 (Homo sapiens, UniProt Q99607 1-663); settings: protein: recombinant; tags: N-terminal GST; dsDNA, one strand shown
# Method in brief: as §1
# [15] = biological target: T9, ELK4 (Homo sapiens, UniProt P28324-2 1-405); settings: protein: recombinant; tags: N-terminal GST; dsDNA, one strand shown
# T9 sequence: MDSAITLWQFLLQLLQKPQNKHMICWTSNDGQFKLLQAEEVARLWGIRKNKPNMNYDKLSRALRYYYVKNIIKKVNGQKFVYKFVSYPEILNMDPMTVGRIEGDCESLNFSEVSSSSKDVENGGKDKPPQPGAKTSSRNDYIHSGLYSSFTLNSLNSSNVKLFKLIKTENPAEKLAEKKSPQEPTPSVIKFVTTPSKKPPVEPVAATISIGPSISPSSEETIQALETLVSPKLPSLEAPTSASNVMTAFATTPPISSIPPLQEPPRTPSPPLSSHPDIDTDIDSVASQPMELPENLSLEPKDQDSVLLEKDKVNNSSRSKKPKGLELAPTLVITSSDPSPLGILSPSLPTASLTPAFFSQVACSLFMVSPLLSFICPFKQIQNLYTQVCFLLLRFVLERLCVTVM
# Method in brief: as §1
# [16] = biological target: T10, ETV2 (Homo sapiens, UniProt O00321 1-342); settings: protein: recombinant; tags: N-terminal GST; dsDNA, one strand shown
# T10 sequence: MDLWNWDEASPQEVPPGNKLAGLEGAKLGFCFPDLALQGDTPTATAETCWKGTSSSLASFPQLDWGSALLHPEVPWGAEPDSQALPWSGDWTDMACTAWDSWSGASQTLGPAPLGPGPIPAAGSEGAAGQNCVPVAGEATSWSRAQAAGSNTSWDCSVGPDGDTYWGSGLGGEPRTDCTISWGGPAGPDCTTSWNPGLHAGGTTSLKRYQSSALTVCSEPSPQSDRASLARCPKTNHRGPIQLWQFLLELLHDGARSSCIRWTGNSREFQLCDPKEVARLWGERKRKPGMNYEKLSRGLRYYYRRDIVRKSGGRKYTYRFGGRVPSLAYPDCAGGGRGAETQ
# Method in brief: as §1
# [17] = biological target: T11, ELF3 (Homo sapiens, UniProt P78545 1-371); settings: protein: recombinant; tags: N-terminal GST; dsDNA, one strand shown
# T11 sequence: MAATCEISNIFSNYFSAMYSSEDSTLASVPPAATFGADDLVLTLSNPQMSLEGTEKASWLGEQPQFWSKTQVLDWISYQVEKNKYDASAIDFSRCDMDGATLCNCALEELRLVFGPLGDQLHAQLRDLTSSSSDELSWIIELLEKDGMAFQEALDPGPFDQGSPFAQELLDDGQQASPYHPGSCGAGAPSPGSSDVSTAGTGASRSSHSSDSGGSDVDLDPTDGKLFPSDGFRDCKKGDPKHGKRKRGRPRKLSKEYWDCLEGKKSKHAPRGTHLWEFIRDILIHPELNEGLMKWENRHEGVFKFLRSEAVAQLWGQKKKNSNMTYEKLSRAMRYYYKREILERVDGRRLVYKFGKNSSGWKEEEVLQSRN
# Method in brief: as §1
# [18] = biological target: CRX (Homo sapiens, UniProt O43186 1-299); settings: protein: recombinant; tags: N-terminal GST; dsDNA, one strand shown
# Method in brief: as §1
# [19] = biological target: ETV1 (Homo sapiens, UniProt P50549 1-477); settings: protein: recombinant; tags: N-terminal GST; dsDNA, one strand shown
# Method in brief: as §1
# Chain of ETV1 (P50549 whole entry): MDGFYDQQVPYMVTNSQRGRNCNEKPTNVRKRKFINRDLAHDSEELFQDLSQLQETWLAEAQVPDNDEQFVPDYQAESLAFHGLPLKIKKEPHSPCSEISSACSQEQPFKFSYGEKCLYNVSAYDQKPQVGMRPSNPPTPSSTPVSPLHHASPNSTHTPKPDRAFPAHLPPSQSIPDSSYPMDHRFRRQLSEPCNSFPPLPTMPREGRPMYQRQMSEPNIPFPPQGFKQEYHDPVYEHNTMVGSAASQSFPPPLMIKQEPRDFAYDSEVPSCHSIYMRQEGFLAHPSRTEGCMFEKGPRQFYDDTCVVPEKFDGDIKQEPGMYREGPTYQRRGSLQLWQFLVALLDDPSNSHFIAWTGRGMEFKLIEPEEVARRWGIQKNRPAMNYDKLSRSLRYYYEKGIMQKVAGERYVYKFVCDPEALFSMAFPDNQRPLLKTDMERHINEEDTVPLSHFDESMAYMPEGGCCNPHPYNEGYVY
# Chain of ETV5 (P41161 whole entry): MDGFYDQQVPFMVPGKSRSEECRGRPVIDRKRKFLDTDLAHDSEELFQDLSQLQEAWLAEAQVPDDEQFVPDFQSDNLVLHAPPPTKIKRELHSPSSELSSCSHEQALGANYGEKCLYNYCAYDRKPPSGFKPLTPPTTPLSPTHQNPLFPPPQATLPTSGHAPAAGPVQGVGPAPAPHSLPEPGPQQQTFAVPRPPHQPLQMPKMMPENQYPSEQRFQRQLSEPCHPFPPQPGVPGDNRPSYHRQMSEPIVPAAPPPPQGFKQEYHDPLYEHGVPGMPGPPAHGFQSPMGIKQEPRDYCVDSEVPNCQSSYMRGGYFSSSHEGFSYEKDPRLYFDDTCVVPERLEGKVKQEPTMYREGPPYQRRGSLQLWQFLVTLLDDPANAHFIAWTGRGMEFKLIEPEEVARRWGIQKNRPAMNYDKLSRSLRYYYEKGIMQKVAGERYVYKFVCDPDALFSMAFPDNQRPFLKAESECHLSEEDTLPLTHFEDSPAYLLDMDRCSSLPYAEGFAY
# Chain of CRX (O43186 whole entry): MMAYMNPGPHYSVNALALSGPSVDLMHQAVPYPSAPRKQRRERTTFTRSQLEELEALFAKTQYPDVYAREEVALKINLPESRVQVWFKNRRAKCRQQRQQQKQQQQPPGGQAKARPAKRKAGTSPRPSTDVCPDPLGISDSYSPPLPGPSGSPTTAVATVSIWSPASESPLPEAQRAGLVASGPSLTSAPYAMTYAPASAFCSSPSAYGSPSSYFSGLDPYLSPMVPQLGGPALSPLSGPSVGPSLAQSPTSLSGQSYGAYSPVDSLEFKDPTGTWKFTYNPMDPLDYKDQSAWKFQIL
# Chain of ELF1 (P32519 whole entry): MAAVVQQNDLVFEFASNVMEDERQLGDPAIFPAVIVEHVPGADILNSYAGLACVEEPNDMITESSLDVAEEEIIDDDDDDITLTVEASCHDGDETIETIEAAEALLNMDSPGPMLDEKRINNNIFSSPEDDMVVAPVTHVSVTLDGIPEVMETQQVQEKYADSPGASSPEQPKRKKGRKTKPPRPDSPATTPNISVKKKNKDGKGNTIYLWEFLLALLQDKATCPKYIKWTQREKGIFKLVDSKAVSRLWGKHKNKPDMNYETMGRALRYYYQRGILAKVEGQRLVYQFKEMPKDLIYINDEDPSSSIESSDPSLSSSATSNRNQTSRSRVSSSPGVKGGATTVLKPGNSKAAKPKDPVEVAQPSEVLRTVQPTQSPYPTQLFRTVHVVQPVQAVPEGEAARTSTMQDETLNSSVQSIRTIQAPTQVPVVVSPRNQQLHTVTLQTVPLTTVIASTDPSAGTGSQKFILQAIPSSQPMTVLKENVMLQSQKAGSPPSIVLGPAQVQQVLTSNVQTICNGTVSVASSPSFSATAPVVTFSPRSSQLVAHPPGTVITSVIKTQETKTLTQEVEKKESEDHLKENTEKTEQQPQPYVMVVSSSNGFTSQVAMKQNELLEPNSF
# Chain of HSF1 (Q00613 whole entry): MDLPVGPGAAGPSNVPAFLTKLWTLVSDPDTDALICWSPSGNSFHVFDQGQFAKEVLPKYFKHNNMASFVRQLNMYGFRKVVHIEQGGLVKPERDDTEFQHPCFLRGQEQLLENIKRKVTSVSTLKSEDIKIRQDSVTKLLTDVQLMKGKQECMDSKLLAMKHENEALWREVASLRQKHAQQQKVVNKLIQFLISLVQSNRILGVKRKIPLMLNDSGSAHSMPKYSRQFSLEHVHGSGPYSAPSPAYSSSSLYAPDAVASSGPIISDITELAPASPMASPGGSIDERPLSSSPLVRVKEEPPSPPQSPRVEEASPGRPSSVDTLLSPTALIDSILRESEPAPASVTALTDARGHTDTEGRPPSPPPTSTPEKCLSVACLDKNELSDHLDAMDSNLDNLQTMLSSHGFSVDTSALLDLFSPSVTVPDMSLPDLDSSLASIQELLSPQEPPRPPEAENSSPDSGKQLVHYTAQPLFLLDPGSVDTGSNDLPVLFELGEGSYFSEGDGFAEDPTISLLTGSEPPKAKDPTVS
# Chain of ELF4 (Q99607 whole entry): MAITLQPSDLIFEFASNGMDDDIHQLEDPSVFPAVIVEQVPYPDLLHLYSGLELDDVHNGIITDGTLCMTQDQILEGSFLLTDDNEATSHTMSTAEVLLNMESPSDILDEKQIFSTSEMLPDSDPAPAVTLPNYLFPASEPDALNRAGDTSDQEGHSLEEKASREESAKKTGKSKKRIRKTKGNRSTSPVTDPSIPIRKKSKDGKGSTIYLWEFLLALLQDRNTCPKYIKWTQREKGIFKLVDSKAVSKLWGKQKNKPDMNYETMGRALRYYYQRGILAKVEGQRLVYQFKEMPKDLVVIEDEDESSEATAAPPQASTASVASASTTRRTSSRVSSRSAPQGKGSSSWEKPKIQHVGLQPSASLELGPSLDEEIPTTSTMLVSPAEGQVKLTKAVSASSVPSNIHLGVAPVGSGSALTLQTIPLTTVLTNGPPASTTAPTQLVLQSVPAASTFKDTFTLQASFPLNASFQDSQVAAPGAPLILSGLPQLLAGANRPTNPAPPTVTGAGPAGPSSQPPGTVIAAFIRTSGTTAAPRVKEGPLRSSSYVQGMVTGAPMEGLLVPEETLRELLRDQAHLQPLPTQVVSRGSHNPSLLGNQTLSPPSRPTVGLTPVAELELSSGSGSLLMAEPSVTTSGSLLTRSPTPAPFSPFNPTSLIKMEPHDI
# Chain of SPIB (Q01892 whole entry): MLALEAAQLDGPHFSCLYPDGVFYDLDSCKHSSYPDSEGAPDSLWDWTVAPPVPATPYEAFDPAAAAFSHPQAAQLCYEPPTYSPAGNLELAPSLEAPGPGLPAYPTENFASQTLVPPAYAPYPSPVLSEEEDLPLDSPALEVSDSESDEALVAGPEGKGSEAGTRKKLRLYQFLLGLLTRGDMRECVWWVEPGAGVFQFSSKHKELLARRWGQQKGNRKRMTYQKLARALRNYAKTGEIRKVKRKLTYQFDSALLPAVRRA
sequence,measurement,setting,value
ATCTTG,binding signal,[1],"1.35 fold enrichment (6-mer frequency, TF over GST control)"
same,binding signal,[2],"1.38 fold enrichment (6-mer frequency, TF over GST control)"
same,binding signal,[3],"1.27 fold enrichment (6-mer frequency, TF over GST control)"
same,binding signal,[4],"1.39 fold enrichment (6-mer frequency, TF over GST control)"
same,binding signal,[5],"1.33 fold enrichment (6-mer frequency, TF over GST control)"
same,binding signal,[6],"1.35 fold enrichment (6-mer frequency, TF over GST control)"
same,binding signal,[7],"1.3 fold enrichment (6-mer frequency, TF over GST control)"
same,binding signal,[8],"1.31 fold enrichment (6-mer frequency, TF over GST control)"
same,binding signal,[9],"1.41 fold enrichment (6-mer frequency, TF over GST control)"
same,binding signal,[10],"1.33 fold enrichment (6-mer frequency, TF over GST control)"
same,binding signal,[11],"1.2 fold enrichment (6-mer frequency, TF over GST control)"
same,binding signal,[12],"1.43 fold enrichment (6-mer frequency, TF over GST control)"
same,binding signal,[13],"1.39 fold enrichment (6-mer frequency, TF over GST control)"
same,binding signal,[14],"1.33 fold enrichment (6-mer frequency, TF over GST control)"
same,binding signal,[15],"1.39 fold enrichment (6-mer frequency, TF over GST control)"
same,binding signal,[16],"1.35 fold enrichment (6-mer frequency, TF over GST control)"
same,binding signal,[17],"1.5 fold enrichment (6-mer frequency, TF over GST control)"
same,binding signal,[18],"1.54 fold enrichment (6-mer frequency, TF over GST control)"
same,binding signal,[19],"1.25 fold enrichment (6-mer frequency, TF over GST control)"
